Experimental data published in PubChem BioAssay (Tox21).
Results filed as inconclusive are left out. Activity calls are given as the source filed them. Unless noted, calls come from the whole dose curve.

Columns and labels:
[1] = Nuclear factor erythroid 2-related factor 2/antioxidant responsive element (Nrf2/ARE) small molecule agonists: qHTS cell viability counter screen in human keratinocytes (AID 1919968; active = well fitted curve in the direction sought with a large enough effect in the repeat runs; an effect the other way counts as inactive or inconclusive; note: nearly all actives have a fitted effect of over 55% in size; note: potency is the fitted concentration of half-maximal effect)
Outline: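 Measured as CellTiter-Fluor fluorescence, this readout tracks cytotoxicity in the same wells as the ARE-luciferase screen. HaCaT reporter cells (1,500/well) received compounds after a 5 h pre-incubation and were exposed for 23 h.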

[2] = Nuclear factor erythroid 2-related factor 2/antioxidant responsive element (Nrf2/ARE) small molecule agonists: luciferase reporter gene qHTS assay in human keratinocytes (AID 1919969); note: nearly all actives have a fitted effect of over 35% in size; note: potency is the fitted concentration of half-maximal effect
[3] = molecular target: Gonadotropin-releasing hormone receptor (Homo sapiens) (UniProt P30968); experiment: Human gonadotropin-releasing hormone receptor (GnRHR) small molecule agonists, calcium flux assay in GnRHR-HEK293 cells (AID 1920063); note: nearly all actives have a fitted effect of over 35% in size
Outline: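 Fluorescence kinetics (480 nm excitation, 540 nm emission; 3 min, 1 s steps) report calcium mobilisation in human GnRHR-HEK293 cells in agonist mode. Dye incubation: 1 h, 37 C.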

[4] = molecular target: KiSS-1 receptor (Homo sapiens) (UniProt Q969F8); experiment: Human kisspeptin (KISS1R) small molecule agonists, calcium flux assay in KISS1R-HEK293 cells (AID 1920064; active = well fitted curve in the direction sought with a large enough effect in the repeat runs; an effect the other way counts as inactive or inconclusive)
Outline: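 Measures KISS1R agonism through calcium-sensitive dye fluorescence in stably transfected HEK293 cells, read for 3 min after pin-tool compound delivery; 15-point titrations in triplicate.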

[5] = G protein-coupled receptor (GPCR) small molecule agonists, calcium flux assay: HEK293 wild type cell line counter screen (AID 1920065)
Outline: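 Readout: fluorescence at 480 nm excitation/540 nm emission, sampled at 1 s intervals for 3 min. Cells had been cultured 18 h, then dye-loaded 1 h at 37 C before compound or ATP addition.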

[6] = p53 small molecule agonists, cell-based qHTS assay with human liver microsomes (AID 1963577);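 note: p53 response element beta-lactamase reporter cells with liver microsomes plus NADPH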
Outline: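 With metabolic activation: human liver microsomes (0.5 mg/mL final) plus NADPH (0.5 mg/mL final) added alongside compounds to p53RE-bla cells; 16 h 37 C exposure; beta-lactamase read by LiveBLAzer fluorescence.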

[7] = p53 small molecule agonists, cell-based qHTS assay with rat liver microsomes (AID 1963578)
Outline: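 Metabolic activation by rat liver microsomes and NADPH, each 0.5 mg/mL final, added right after compounds to p53RE-bla reporter cells (4,000/well, plated 5 h earlier). 16 h at 37 C, then LiveBLAzer substrate for 2 h at room temperature in the dark; fluorescence read-out.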

[8] = p53 small molecule agonists, cell-based qHTS assay with rat liver microsomes: qHTS cell viability counter screen (AID 1963580); note: nearly all actives have a fitted effect of over 45% in size; note: potency is the fitted concentration of half-maximal effect
Outline: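 p53RE-bla HCT-116 cells (4,000/well) rested 5 h at 37 C, then given Tox21 compounds in DMSO with rat liver microsomes (0.5 mg/mL final) plus NADPH (0.5 mg/mL final) for 16 h at 37 C. Viability read by CellTiter-Glo luminescence after 30 min at room temperature.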

[9] = molecular target: 5-hydroxytryptamine receptor 2A (Homo sapiens) (UniProt P28223); experiment: 5-hydroxytryptamine receptor 2A (HTR2A) small molecule agonists, cell-based qHTS assay (AID 1963587); note: nearly all actives have a fitted effect of over 30% in size
Outline: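 HTR2A-CHO cells, plated 18 h at 37 C/5% CO2, dye-loaded 1 h at 37 C; compounds in DMSO added by pin tool (agonist mode). Intracellular calcium flux read as kinetic fluorescence on FDSS over 2 min at 1 s intervals.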

[10] = molecular target: Muscarinic acetylcholine receptor M1 (Homo sapiens) (UniProt P11229); experiment: Cholinergic receptor muscarinic 1 (CHRM1) small molecule antagonists, cell-based qHTS assay (AID 1963588); note: nearly all actives have a fitted effect of over 40% in size
Outline: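 CHRM1-CHO calcium-flux assay, antagonist mode. Cells were seeded 18 h, dye-loaded 1 h at 37 C and given compound for 5 min at RT, then acetylcholine was added at 50nM. FDSS fluorescence was read 3 min; 15 concentrations, three runs.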

[11] = molecular target: Muscarinic acetylcholine receptor M1 (Homo sapiens) (UniProt P11229); experiment: Cholinergic receptor muscarinic 1 (CHRM1) small molecule agonists, cell-based qHTS assay (AID 1963589); note: nearly all actives have a fitted effect of over 35% in size
Outline: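 Each compound was tested at 15 concentrations across three independent runs on dye-loaded CHO cells stably expressing human CHRM1, reading intracellular calcium fluorescence kinetically at 1 sec intervals.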

[12] = cAMP Responsive Elements (CRE) small molecule agonists, cell-based qHTS assay (AID 1963590)
Outline: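 Cell line: CRE-bla HEK 293T; medium DMEM/10% dialyzed FBS/0.1 mM NEAA/1 mM pyruvate/25 mM HEPES; 3 h compound exposure; beta-lactamase FRET readout after 2 h substrate loading at RT.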

[13] = molecular target: Beta-2 adrenergic receptor (Homo sapiens) (UniProt P07550); experiment: Adrenergic beta2 receptor (ADRB2) small molecule antagonists, cell-based qHTS assay (AID 1963592); note: series mostly up to about 92 µM; nearly all actives have a fitted effect of over 50% in size
Outline: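 Cells (CHO, stable ADRB2 overexpression) incubated 18-20hr at 37C; compounds added from DMSO; agonist mix (1nM isoproterenol, 100uM IBMX, 25uM Ro-20-1724) added; 0.5hr RT; d2-cAMP and anti-cAMP-cryptate added; 1hr RT; 665/615 nm read.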

[14] = molecular target: D(2) dopamine receptor (Homo sapiens) (UniProt P14416); experiment: Dopamine D2 receptor (DRD2) small molecule agonists, cell-based qHTS assay (AID 1963594); note: nearly all actives have a fitted effect of over 35% in size
Outline: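 HEK293 cells stably expressing DRD2 were cultured 24 h at 37 C, then given Ro20-1724 (0.1 mM final) and compounds for 10 min at room temperature. NKH477 (200nM) was then added for 30 min. cAMP was read by HTRF.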

[15] = molecular target: D(2) dopamine receptor (Homo sapiens) (UniProt P14416); experiment: Dopamine D2 receptor (DRD2) small molecule antagonists, cell-based qHTS assay (AID 1963595; active = well fitted inhibition curve with a large enough effect in the signal ratio in the repeat runs, with a control signal flat; the % refers to the signal ratio)
Outline: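 DRD2-HEK293; 0.1 mM Ro20-1724; cpd 10 min RT; NKH477 200 nM + quinpirole 12 nM, 30 min RT; HTRF cAMP (cAMP-d2/anti-cAMP cryptate), 665/620 nm ratio after 1 h.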

[16] = p53 small molecule agonists, cell-based qHTS assay (AID 1963582; active = well fitted activation curve with a large enough effect in the signal ratio in the repeat runs, not every such curve was filed as active; the % refers to the signal ratio)
Outline: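 Compounds are pin-transferred in DMSO onto p53RE-bla cells and incubated 16 h at 37 C. The B/G FRET beta-lactamase substrate is then applied for 2 h at RT and fluorescence recorded.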

[17] = molecular target: 5-hydroxytryptamine receptor 2A (Homo sapiens) (UniProt P28223); experiment: 5-hydroxytryptamine receptor 2A (HTR2A) small molecule antagonists, cell-based qHTS assay (AID 1963586); note: nearly all actives have a fitted effect of over 45% in size
Outline: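 Antagonist-mode intracellular calcium assay: DOI (4 nM) added after 5 min compound pre-incubation at room temperature to dye-loaded HTR2A-CHO cells. Fluorescence followed for 3 min, sampled every second.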

[18] = cAMP Responsive Elements (CRE) small molecule antagonists, cell-based qHTS assay (AID 1963591; active = well fitted inhibition curve with a large enough effect in the signal ratio in the repeat runs, not every such curve was filed as active; the % refers to the signal ratio)
Outline: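 Inhibition of NKH477-driven (0.25 uM final) CRE-beta-lactamase signal in HEK293T cells, 3 h compound exposure at 37 °C, detected by FRET substrate fluorescence.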

[19] = p53 small molecule agonists, cell-based qHTS assay: qHTS cell viability counter screen (AID 1963581); note: nearly all actives have a fitted effect of over 45% in size
Outline: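 In the same plates used for the p53 bla reporter, HCT-116 cells given compounds for 16 h at 37 C received CellTiter-Glo; luminescence was recorded 30 min later at room temperature.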

Measured: Potency

Chain of D(2) dopamine receptor (Homo sapiens) (P14416 whole entry, looked up): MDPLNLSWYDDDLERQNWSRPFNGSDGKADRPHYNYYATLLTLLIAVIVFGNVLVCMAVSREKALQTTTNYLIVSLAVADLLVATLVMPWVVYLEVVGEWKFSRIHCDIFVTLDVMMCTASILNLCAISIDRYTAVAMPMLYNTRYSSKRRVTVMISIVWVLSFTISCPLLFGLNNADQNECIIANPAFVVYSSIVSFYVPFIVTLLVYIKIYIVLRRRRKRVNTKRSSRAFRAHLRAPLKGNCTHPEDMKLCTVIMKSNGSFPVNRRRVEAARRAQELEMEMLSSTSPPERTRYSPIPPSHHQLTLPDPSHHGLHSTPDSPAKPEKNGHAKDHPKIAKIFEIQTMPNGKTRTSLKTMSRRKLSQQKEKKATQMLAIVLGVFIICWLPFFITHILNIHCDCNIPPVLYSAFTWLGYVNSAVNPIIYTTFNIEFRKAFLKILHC
Chain of KiSS-1 receptor (Homo sapiens) (Q969F8 whole entry, looked up): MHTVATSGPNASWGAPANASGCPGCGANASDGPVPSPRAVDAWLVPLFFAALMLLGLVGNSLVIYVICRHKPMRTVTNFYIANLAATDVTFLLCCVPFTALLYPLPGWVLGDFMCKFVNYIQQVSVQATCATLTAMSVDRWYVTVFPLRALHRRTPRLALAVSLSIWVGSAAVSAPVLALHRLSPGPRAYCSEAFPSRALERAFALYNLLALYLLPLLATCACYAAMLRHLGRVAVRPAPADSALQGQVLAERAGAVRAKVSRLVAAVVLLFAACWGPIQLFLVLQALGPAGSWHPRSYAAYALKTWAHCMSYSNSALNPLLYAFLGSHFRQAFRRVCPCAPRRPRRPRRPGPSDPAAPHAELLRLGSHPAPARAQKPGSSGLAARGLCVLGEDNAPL
Chain of Beta-2 adrenergic receptor (Homo sapiens) (P07550 whole entry, looked up): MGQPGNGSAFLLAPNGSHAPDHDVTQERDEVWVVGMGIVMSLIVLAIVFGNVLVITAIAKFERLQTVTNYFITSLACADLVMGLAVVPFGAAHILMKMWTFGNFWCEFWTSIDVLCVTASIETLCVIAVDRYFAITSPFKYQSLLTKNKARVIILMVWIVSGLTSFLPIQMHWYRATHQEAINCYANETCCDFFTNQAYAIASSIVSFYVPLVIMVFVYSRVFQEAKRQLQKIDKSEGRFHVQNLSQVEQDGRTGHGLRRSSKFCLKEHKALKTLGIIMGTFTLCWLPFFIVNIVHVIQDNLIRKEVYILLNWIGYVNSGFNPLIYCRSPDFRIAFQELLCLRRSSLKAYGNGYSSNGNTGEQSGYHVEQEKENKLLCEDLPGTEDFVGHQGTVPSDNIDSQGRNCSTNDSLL
Chain of Gonadotropin-releasing hormone receptor (Homo sapiens) (P30968 whole entry, looked up): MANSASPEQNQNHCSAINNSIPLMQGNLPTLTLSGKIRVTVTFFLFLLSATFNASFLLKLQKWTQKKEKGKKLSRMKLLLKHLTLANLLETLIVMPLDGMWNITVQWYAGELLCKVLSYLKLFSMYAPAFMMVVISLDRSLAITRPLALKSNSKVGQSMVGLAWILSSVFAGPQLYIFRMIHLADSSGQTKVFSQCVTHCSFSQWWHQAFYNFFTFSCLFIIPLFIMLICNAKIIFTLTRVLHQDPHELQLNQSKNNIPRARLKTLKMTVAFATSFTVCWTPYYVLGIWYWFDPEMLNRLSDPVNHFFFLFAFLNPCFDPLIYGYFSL
Chain of 5-hydroxytryptamine receptor 2A (Homo sapiens) (P28223 whole entry, looked up): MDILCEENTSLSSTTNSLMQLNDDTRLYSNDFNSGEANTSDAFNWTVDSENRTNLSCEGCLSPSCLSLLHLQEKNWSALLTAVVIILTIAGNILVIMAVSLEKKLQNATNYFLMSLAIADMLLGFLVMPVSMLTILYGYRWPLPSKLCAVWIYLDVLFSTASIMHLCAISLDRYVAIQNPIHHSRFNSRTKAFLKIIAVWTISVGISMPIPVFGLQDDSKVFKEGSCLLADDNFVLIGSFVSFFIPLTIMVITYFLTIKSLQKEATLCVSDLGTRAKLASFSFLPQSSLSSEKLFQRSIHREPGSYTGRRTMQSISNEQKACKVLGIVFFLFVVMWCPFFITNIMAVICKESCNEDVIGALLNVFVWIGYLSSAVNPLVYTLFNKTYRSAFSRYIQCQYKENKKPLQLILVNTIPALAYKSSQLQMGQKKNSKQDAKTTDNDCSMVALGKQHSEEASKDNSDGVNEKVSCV
Chain of Muscarinic acetylcholine receptor M1 (Homo sapiens) (P11229 whole entry, looked up): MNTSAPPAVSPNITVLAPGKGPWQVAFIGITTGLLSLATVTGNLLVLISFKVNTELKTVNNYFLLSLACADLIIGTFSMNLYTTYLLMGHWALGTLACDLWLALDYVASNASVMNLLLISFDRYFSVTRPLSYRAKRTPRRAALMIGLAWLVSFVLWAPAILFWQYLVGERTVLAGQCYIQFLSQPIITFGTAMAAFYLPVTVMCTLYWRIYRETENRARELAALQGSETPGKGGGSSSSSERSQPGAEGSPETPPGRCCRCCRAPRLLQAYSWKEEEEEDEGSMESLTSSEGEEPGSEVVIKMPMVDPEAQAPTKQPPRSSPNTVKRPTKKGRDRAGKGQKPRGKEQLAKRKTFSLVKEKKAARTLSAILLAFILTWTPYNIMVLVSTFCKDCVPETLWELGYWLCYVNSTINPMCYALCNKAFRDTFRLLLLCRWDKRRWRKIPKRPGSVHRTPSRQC

CC(=O)CC(=O)Nc1ccc(C)cc1C
inactive: [1] | [2] | [3] | [4] | [5] | [6] | [7] | [8] | [9] | [10] | [11] | [12] | [13] | [14] | [15]

CN1CCN(N)CC1
inactive: [1] | [2] | [3] | [4] | [5] | [6] | [7] | [8] | [16] | [17] | [9] | [10] | [11] | [12] | [18] | [13] | [14] | [15]

O=c1cccccc1O
inactive: [3] | [4] | [5] | [6] | [7] | [16] | [17] | [9] | [10] | [11] | [18] | [13] | [14] | [15]
active: [1] 44.1 µM | [2] 24.8 µM | [8] 29.4 µM

C#CC(O)CCCCC (stereo unspecified)
inactive: [1] | [2] | [3] | [4] | [5] | [6] | [7] | [8] | [16] | [17] | [9] | [10] | [11] | [12] | [18] | [14]

CCCCCCC(=O)OCC
inactive: [1] | [2] | [3] | [4] | [5] | [6] | [7] | [19] | [16] | [17] | [9] | [10] | [11] | [12] | [13] | [14] | [15]

COc1cnc(NS(=O)(=O)c2ccc(N)cc2)nc1
inactive: [1] | [2] | [3] | [4] | [5] | [6] | [7] | [8] | [16] | [17] | [9] | [11] | [12] | [18] | [13] | [14] | [15]

COc1ccc(S(=O)(=O)N2c3ccc(Cl)cc3[C@@](O)(c3ccccc3Cl)[C@H]2C(=O)N2CCC[C@@H]2C(N)=O)cc1OC
inactive: [1] | [2] | [3] | [4] | [5] | [6] | [7] | [8] | [17] | [9] | [10] | [11] | [12] | [18] | [14] | [15]
